Most compounds without a hit are left out; they make up all but 12% or so of the library.
G9a block = qHTS Assay for Inhibitors of Histone Lysine Methyltransferase G9a. Histone-lysine N-methyltransferase EHMT2 (Homo sapiens), Q96KQ7. G9a H3K9 monomethylation, AlphaScreen, 2 h. Potency, µM (doses to about 102 µM), most hits filed as inhibitors. 8.8% of 350,000 active; note: nearly all actives have a fitted effect of over 75% in size
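Compounds were preincubated with 20 nM G9a for 15 min, after which biotinylated H3K9 peptide (500 nM) and SAM (20 uM) started a 2 h room-temperature reaction. Monomethylated product was quantified by antibody-based AlphaScreen chemiluminescence.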
BAZ2B inh = qHTS Assay for Inhibitors of BAZ2B | Bromodomain adjacent to zinc finger domain protein 2B (Homo sapiens), Q9UIF8 | Potency, µM (top dose mostly 114 µM), usual class: inhibitors | AlphaScreen BAZ2B-H3K14Ac peptide displacement | 4.4% of 360,000 active | AID 504333, 2011; note: nearly all actives have a fitted effect of over 60% in size
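AlphaScreen luminescence quantifies BAZ2B engagement of H3K14Ac peptide; the protein and biotinylated peptide are both at 50 nM final, buffer PBS pH 7.4 with 0.01% Tween-20, all steps at room temperature.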
HP1b binding inh = HTS for Inhibitors of HP1-beta Chromodomain Interactions with Methylated Histone Tails; AID 540317, 2011; 0.56% of 390,000 active; AlphaScreen HP1-beta / biotin-H3K9me3 peptide binding; Chromobox protein homolog 1 (Homo sapiens), P83916; Potency, µM (doses to about 114 µM), usual class: inhibitors; note: nearly all actives have a fitted effect of over 70% in size
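HP1-beta protein (50 nM final) preincubated 30 min at room temperature with biotinylated H3(1-18)K9me3 peptide (50 nM) in PBS pH 7.4, 0.01% Tween-20, then compound added for 30 min. AlphaScreen streptavidin donor/nickel chelate acceptor beads (10 ug/mL final), 30 min dark, luminescence read.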
JMJD2A Tudor inh = qHTS Assay for Inhibitors of JMJD2A-Tudor Domain | 4.4% of 390,000 active | AlphaScreen JMJD2A-Tudor / H3K4me3 peptide binding | Potency, µM (top dose mostly 114 µM), actives largely listed as inhibitors | AID 504339, 2011; note: nearly all actives have a fitted effect of over 50% in size
Target sequence (O75164 whole entry, looked up, the tested form may be a part): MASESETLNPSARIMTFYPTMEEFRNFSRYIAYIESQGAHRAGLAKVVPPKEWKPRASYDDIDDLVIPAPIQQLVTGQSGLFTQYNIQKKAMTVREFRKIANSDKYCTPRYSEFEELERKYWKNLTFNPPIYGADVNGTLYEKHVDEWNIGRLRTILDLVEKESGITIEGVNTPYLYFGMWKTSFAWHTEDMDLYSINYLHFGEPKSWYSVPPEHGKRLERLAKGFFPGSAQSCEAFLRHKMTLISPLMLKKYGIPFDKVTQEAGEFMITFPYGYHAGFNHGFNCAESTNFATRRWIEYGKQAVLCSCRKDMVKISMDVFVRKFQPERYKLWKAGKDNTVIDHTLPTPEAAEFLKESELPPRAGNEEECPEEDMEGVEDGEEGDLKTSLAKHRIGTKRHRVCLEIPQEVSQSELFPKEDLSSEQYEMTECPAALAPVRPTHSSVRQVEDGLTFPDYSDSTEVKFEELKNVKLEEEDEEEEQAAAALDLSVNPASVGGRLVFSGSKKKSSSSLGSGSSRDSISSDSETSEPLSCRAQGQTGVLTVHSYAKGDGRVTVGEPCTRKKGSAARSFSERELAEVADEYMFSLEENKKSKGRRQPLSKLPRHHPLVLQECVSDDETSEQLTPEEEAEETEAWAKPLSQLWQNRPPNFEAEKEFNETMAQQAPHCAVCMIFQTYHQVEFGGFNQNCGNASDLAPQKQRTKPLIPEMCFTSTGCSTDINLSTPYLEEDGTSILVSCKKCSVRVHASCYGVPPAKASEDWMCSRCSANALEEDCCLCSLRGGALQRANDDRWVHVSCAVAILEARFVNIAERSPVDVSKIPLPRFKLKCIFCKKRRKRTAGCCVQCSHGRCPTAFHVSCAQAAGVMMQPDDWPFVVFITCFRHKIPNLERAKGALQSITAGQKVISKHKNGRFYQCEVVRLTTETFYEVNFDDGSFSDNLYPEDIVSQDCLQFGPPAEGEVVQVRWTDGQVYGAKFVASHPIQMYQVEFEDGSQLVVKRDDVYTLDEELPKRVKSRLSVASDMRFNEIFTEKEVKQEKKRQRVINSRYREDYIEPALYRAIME
Sfp inh = qHTS Assay for Inhibitors of Bacillus subtilis Sfp phosphopantetheinyl transferase (PPTase) | 3.5% of 310,000 active | Biochemical Sfp PPTase activity, qHTS | Potency, µM, actives largely listed as inhibitors;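 note: the enzyme is Sfp with the accession as filed and its product quenches rhodamine fluorescence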
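Step 1, compound plus 15 nM Sfp-PPTase, 15 min, room temperature. Step 2, add rhodamine-CoA (5 uM) and BHQ-2-YbbR (12.5 uM). Step 3, read 525/598 nm fluorescence at 0 and 30 min.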
PLK1 PBD inh = qHTS for Inhibitors of PLK1-PDB (polo-like kinase 1 - polo-box domain): Primary Screen. 2.8% of 360,000 active. AID 720504, 2013. Potency, µM, actives largely listed as inhibitors. Plk1 PBD binding of FITC phosphopeptide, fluorescence polarization. Serine/threonine-protein kinase PLK1 (Homo sapiens), P53350; note: series mostly up to about 57 µM; nearly all actives have a fitted effect of over 65% in size
A number is an active result; ! = repeats disagree; [ ] = another dose, or the depositor's remark. Calls come from the whole dose curve; as a rule, active = well fitted curve in the direction sought with a large enough effect; inconclusive = small, poorly fitted or top-dose-only effect, or another doubt; inactive = no such curve, though single readings can be large; an effect the other way counts as inactive or inconclusive.

How did O=C(Nc1ccc(F)cc1)c1oc2ccccc2c1NC(=O)C1CCCCC1 do in these assays?
G9a block: inactive; BAZ2B inh: inactive; HP1b binding inh: inactive; JMJD2A Tudor inh: inactive

What do the screens show for `CC(=O)c1ccc(N2CCN(C(=O)CCS(=O)(=O)c3ccc4c(c3)oc(=O)n4C)CC2)cc1`?
G9a block: inactive; BAZ2B inh: inactive; HP1b binding inh: inactive; JMJD2A Tudor inh: inactive

Results for CCOC(=O)c1sc(-c2ccccc2)cc1N ?
G9a block: inactive; BAZ2B inh: inactive; HP1b binding inh: inactive; JMJD2A Tudor inh: inactive; Sfp inh: inactive; PLK1 PBD inh: inactive

Results for Cc1cc(C)cc(OCCn2ccnc2)c1 ?
G9a block: inactive; BAZ2B inh: inactive; HP1b binding inh: inactive; JMJD2A Tudor inh: inactive; Sfp inh: inactive; PLK1 PBD inh: inactive

How did COc1ccccc1NC(=O)C1=C(C)Nc2ncnn2C1c1ccccn1 (stereo not given) do in these assays?
G9a block: inactive; BAZ2B inh: inactive; HP1b binding inh: inactive; JMJD2A Tudor inh: inactive

What do the screens show for `COc1cc(/C=N/NC(=O)c2c(C)nc3ccc(Cl)cn23)cc(OC)c1OC`?
BAZ2B inh: inconclusive; HP1b binding inh: inactive; JMJD2A Tudor inh: 22.4µM; Sfp inh: inactive; PLK1 PBD inh: 21.2µM

How did COc1ccc(S(=O)(=O)N2CCN(Cc3ccccc3OC)CC2)cc1 do in these assays?
PLK1 PBD inh: inactive

Results for COc1ccc([N+](=O)[O-])c(S(=O)(=O)c2ccccc2)n1 ?
G9a block: 11µM; BAZ2B inh: inactive; HP1b binding inh: inactive; JMJD2A Tudor inh: inactive; Sfp inh: inconclusive; PLK1 PBD inh: 9.5µM

Results for COc1ccc(OC)c(C(=O)CN2C(=O)N(c3ccc(C)cc3)S(=O)(=O)c3ccccc32)c1 ?
G9a block: inactive; BAZ2B inh: inactive; HP1b binding inh: inactive; JMJD2A Tudor inh: inactive

What do the screens show for `O=C(NCCOc1ccc(F)cc1)C1CCC(=O)N(CC2CCCCC2)C1` (stereo not given)?
BAZ2B inh: inactive; HP1b binding inh: inactive; JMJD2A Tudor inh: inactive; Sfp inh: inactive; PLK1 PBD inh: inactive

Results for CCN(CC(=O)Nc1ccc(NC(C)=O)cc1)C(=O)c1cccnc1Sc1ccc(C)c(C)c1 ?
G9a block: 50µM; BAZ2B inh: inactive; HP1b binding inh: inactive; JMJD2A Tudor inh: inactive; PLK1 PBD inh: inactive

What do the screens show for `O=C(CCCN1C(=O)/C(=C/c2cccc(Br)c2)SC1=S)Nc1ccccn1`?
G9a block: inconclusive; BAZ2B inh: inconclusive; HP1b binding inh: 8.9µM; JMJD2A Tudor inh: inconclusive; Sfp inh: inactive; PLK1 PBD inh: inactive

What do the screens show for `O=S(=O)(c1cccs1)N1CCN(C/C=C/c2ccccc2)CC1`?
G9a block: inactive[12.7 µM]; BAZ2B inh: inactive; HP1b binding inh: inactive; JMJD2A Tudor inh: inactive; Sfp inh: inactive; PLK1 PBD inh: inactive

How did COc1cccc(-c2nc(CS(=O)CC(=O)N3CCN(c4cccc(C(F)(F)F)c4)CC3)c(C)o2)c1 (stereo not given) do in these assays?
G9a block: inconclusive; BAZ2B inh: inactive; HP1b binding inh: inactive; JMJD2A Tudor inh: inconclusive

Results for COc1nc(C)cc(C)c1S(=O)(=O)c1ccccc1 ?
G9a block: inactive; BAZ2B inh: inactive; HP1b binding inh: inactive; JMJD2A Tudor inh: inactive; Sfp inh: inactive; PLK1 PBD inh: inactive

What do the screens show for `O=C(CC(CC(=O)c1ccccc1)C(=O)O)c1ccccc1`?
G9a block: inconclusive; BAZ2B inh: inactive; HP1b binding inh: inactive; JMJD2A Tudor inh: inactive; Sfp inh: inactive; PLK1 PBD inh: inactive

Results for COc1ccc(CCNC(=O)CCCC(=O)n2nc(C)c3ccccc32)cc1OC ?
G9a block: 79.4µM; BAZ2B inh: inactive; HP1b binding inh: inactive; JMJD2A Tudor inh: inactive; Sfp inh: inactive; PLK1 PBD inh: inconclusive

What do the screens show for `CCN(CC)CCCNC(=O)c1nn(C)c2c1CS(=O)(=O)c1ccccc1-2`?
G9a block: 25.1µM; BAZ2B inh: inactive; HP1b binding inh: inactive; JMJD2A Tudor inh: inactive

Results for N#C/C(=C\c1ccc(O)c(O)c1)C(=O)c1ccc(O)c(O)c1 ?
G9a block: 2.2µM; BAZ2B inh: 2.2µM; HP1b binding inh: inconclusive; JMJD2A Tudor inh: 0.71µM; PLK1 PBD inh: inactive

Results for Cc1c(S(=O)(=O)c2ccccn2)c(N)n(Cc2ccccc2)c1C ?
G9a block: 14µM; BAZ2B inh: inactive; HP1b binding inh: inactive; JMJD2A Tudor inh: inconclusive; Sfp inh: inactive; PLK1 PBD inh: inactive

How did CCC(C)NC(=O)CSc1nc2cc3c(cc2c(=O)n1Cc1ccc(C(=O)NCCc2ccc(OC)c(OC)c2)cc1)OCO3 (stereo not given) do in these assays?
G9a block: inactive; BAZ2B inh: inactive; HP1b binding inh: inactive; JMJD2A Tudor inh: inactive

How did COC(=O)CCSc1cc(NCCCOC(C)=O)c([N+](=O)[O-])c2nonc12 do in these assays?
HP1b binding inh: inactive; JMJD2A Tudor inh: inactive

How did COCCNc1ncnc2c1ncn2[C@H]1CN(Cc2ccc(-c3ccccc3)cc2)C[C@@H](CO)O1 do in these assays?
PLK1 PBD inh: inactive

How did O=C(Nc1ccc(NC(=O)c2cc([N+](=O)[O-])ccc2N2CCOCC2)cc1)c1cccs1 do in these assays?
G9a block: 28µM; BAZ2B inh: inactive; HP1b binding inh: inactive; JMJD2A Tudor inh: inactive; Sfp inh: inactive; PLK1 PBD inh: inactive

How did O=c1c2oc3ccccc3c2[nH]c(=S)n1-c1ccc(F)cc1 do in these assays?
G9a block: 50µM; HP1b binding inh: inactive; JMJD2A Tudor inh: inactive; Sfp inh: 79µM; PLK1 PBD inh: inactive

What do the screens show for `COc1ccc(N2CCN(C(=O)COc3ccc(Cl)cc3Cl)CC2)cc1`?
G9a block: 6.31µM; BAZ2B inh: inconclusive; HP1b binding inh: inactive; JMJD2A Tudor inh: inconclusive; Sfp inh: inactive; PLK1 PBD inh: inactive

Results for CC(=O)N1CCc2cc(S(=O)(=O)Nc3cccc(C(F)(F)F)c3)ccc21 ?
G9a block: inactive; BAZ2B inh: inactive; HP1b binding inh: inactive; JMJD2A Tudor inh: 89µM; Sfp inh: inactive; PLK1 PBD inh: inactive

How did Cc1ccc(NC(=O)C(=O)NNC(=O)c2cccs2)cc1 do in these assays?
G9a block: 3.98µM; BAZ2B inh: inactive; HP1b binding inh: inactive; JMJD2A Tudor inh: inactive; Sfp inh: inactive; PLK1 PBD inh: inactive

What do the screens show for `Cc1cc(-c2ccccc2)nc(N/N=C/c2ccccc2F)n1`?
G9a block: inactive; BAZ2B inh: inactive; HP1b binding inh: inactive; JMJD2A Tudor inh: inactive; Sfp inh: inactive; PLK1 PBD inh: inactive

Compound activity as filed in PubChem.
